Results on 2 sequences are retold here after paper PMC7862700, “An all-to-all approach to the identification of sequence-specific readers for epigenetic DNA modifications on cytosine”.

Holding throughout (test): DAPPL (digital affinity profiling via proximity ligation, sequencing); 10 mM Tris-HCl pH 7.5, 50 mM NaCl, 1 mM DTT, 4% glycerol, room temperature, 30 min; GST-TFs on glutathione beads, 16-mer random dsDNA library, 0.1% formaldehyde crosslink after washing; high values mean tight binding
Common to all, as to settings: protein: recombinant; tags: N-terminal GST; dsDNA, one strand shown

One experiment concerns the target T1, FLI1 (Homo sapiens, UniProt Q01543 1-452).
T1 sequence: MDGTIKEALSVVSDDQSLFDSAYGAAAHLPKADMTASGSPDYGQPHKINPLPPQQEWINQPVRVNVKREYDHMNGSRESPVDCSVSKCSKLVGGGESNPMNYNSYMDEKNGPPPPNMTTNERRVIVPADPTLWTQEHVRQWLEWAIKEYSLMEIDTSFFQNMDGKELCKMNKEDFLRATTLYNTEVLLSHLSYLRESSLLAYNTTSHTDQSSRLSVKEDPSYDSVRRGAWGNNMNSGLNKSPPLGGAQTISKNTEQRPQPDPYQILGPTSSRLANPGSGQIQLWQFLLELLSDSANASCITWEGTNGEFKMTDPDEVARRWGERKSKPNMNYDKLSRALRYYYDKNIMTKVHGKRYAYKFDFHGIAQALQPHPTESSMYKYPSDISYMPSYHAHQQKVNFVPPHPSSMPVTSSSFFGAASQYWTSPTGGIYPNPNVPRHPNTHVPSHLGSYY
Put shortly:
(§1)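 Human transcription factors fused to GST were expressed in yeast, captured on glutathione beads, given DNA barcodes and pooled with a GST-only negative control. Pools were incubated with 200 nmole of a 16-mer random double-stranded DNA library in Tris/NaCl/DTT/glycerol buffer at room temperature for 30 min. They were then washed, crosslinked with 0.1% formaldehyde, proximity-ligated (BsaI/T4 ligase, 1 h, 37 °C), PCR-amplified and sequenced on an Illumina NextSeq500. Binding signal is each 6-mer's read frequency for a factor divided by its frequency for the GST control.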

The next experiment addresses T2, SPIC (Homo sapiens, UniProt Q8N5J4 1-248).
T2 sequence: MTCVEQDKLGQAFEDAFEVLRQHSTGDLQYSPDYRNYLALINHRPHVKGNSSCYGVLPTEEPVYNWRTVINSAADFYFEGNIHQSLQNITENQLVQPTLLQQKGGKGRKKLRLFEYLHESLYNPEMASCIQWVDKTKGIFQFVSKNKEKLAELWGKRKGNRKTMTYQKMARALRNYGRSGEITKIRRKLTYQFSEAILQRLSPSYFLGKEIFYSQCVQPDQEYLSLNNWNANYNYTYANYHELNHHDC
Put shortly: as §1

Another experiment concerns the target T3, ELK4 (Homo sapiens, UniProt P28324-2 1-405).
T3 sequence: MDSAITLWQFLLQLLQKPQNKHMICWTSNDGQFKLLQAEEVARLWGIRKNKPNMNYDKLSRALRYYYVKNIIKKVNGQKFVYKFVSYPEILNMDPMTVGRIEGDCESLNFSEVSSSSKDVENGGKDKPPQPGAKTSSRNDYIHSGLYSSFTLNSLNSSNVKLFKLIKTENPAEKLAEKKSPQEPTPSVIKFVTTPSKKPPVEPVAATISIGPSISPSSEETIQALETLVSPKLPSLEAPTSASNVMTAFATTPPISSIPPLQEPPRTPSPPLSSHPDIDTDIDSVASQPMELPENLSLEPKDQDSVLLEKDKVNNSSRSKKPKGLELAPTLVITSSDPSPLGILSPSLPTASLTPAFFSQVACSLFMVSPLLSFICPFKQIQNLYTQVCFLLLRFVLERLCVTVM
The procedure, abridged:
as §1

The target of another experiment is ELF1 (Homo sapiens, UniProt P32519 1-619). Put shortly: as §1
Chain of ELF1 (P32519 whole entry): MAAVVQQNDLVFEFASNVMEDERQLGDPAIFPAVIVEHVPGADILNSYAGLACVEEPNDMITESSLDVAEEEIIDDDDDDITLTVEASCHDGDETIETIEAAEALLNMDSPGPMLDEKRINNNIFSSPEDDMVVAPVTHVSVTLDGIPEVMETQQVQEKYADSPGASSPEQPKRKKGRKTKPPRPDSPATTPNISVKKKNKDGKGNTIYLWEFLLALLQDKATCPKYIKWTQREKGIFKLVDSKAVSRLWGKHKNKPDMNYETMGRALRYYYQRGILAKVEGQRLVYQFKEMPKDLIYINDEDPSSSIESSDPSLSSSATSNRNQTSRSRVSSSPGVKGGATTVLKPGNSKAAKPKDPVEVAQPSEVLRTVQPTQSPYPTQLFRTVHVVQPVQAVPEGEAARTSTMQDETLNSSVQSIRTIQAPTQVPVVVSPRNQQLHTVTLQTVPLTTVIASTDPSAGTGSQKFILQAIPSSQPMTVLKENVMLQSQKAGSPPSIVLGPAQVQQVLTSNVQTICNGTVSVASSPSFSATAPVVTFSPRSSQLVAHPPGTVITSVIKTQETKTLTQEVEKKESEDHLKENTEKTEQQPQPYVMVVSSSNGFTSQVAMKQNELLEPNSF
The target in a further experiment is T4, ETV2 (Homo sapiens, UniProt O00321 1-342).
T4 sequence: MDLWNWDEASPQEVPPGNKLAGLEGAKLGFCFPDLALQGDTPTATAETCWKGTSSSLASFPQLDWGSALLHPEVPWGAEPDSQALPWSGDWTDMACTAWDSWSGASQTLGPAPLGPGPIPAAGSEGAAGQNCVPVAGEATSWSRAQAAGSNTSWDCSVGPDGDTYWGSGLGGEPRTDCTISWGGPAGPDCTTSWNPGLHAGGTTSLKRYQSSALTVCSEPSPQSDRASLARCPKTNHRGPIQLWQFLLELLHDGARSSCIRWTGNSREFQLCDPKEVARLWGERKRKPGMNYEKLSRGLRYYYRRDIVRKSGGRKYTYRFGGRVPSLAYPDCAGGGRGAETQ
Put shortly:
as §1

A further experiment has as its target T5, ERF (Homo sapiens, UniProt P50548 1-548).
T5 sequence: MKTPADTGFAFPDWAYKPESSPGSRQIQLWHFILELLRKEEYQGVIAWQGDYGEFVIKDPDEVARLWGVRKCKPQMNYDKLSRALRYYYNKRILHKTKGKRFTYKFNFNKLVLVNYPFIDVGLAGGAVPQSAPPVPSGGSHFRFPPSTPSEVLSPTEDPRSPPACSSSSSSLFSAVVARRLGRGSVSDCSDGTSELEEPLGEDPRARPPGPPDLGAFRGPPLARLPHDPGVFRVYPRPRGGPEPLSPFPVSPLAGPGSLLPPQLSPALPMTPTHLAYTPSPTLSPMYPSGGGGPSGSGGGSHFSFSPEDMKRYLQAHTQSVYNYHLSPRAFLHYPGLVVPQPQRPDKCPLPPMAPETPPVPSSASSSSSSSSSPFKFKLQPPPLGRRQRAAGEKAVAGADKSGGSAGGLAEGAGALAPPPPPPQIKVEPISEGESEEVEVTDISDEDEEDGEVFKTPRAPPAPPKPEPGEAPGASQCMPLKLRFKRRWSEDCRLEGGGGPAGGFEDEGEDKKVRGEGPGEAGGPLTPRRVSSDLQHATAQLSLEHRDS
Put shortly: as §1

The next experiment concerns the target T6, ETV3L (Homo sapiens, UniProt Q6ZN32 1-361).
T6 sequence: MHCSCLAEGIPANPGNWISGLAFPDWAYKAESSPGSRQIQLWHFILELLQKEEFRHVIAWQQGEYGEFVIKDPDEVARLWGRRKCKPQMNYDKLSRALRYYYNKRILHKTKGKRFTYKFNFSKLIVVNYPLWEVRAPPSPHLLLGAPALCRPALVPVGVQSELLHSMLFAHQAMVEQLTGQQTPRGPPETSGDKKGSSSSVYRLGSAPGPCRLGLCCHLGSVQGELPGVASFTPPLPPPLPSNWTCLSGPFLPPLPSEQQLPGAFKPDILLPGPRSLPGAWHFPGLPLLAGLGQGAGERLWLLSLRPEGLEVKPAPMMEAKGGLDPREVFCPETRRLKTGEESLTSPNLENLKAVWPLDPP
Put shortly: as §1

Another experiment has as its target T7, ETV7 (Homo sapiens, UniProt Q9Y603 1-341).
T7 sequence: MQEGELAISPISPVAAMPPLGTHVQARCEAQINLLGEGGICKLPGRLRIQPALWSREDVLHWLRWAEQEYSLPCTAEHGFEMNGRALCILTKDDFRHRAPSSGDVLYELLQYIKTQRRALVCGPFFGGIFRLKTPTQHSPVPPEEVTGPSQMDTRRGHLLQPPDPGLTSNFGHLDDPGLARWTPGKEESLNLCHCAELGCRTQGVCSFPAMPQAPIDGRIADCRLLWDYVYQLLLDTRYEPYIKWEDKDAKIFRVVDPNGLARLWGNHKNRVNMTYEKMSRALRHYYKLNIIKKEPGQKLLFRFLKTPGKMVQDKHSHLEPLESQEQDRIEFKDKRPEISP
The procedure, abridged:
as §1

As for CTTGAG, the binding signal with FLI1 is 1.08 fold enrichment (6-mer frequency, TF over GST control); with SPIC it was 1.12 fold enrichment (6-mer frequency, TF over GST control); with ELK4 it was 1.05 fold enrichment (6-mer frequency, TF over GST control).
As to GCGTTG, the binding signal with FLI1 is 1.1 fold enrichment (6-mer frequency, TF over GST control); with ELF1 it was 1.01 fold enrichment (6-mer frequency, TF over GST control); with SPIC it was 1.03 fold enrichment (6-mer frequency, TF over GST control); with ETV2, 1.01 fold enrichment (6-mer frequency, TF over GST control); in the experiment with ERF, 1.12 fold enrichment (6-mer frequency, TF over GST control); in the experiment with ETV3L it was 1.03 fold enrichment (6-mer frequency, TF over GST control). In addition, in the experiment with ETV7, the binding signal is 1.01 fold enrichment (6-mer frequency, TF over GST control).
